# Structures can show the parent of a compound that is named as a salt. ± gives the standard deviation of the averaged measurements.
# Columns and labels:
# Assay in all cases: growth (OD600 after 10 h); higher = more growth (less inhibition)
# [1] = test system: E. coli TESEC Alr+ wild-type control; settings: compound 0.1 mM; raw OD600 reference: median of DMSO wells 0.241, cell-free background 0.041
# Method: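 TESEC Mtb Alr E. coli, or the Alr+ wild-type control, in 384-well plates with Prestwick library compounds at 0.1 mM and 1% DMSO, across arabinose induction levels of 1E3 to 1E7 nM. Growth is read as OD600 after 10 h at 37 °C in triplicate biological replicates.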
# [2] = test system: E. coli TESEC Mtb Asd; settings: compound 0.1 mM
# Method: (§1)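 TESEC E. coli strains in which the native enzyme is deleted and replaced by arabinose-inducible Mtb Asd, DapB, CysH or TrpD, each grown in its selective medium. Strains were screened against the Prestwick library at 0.1 mM and 1% DMSO in 384-well format at low and high arabinose induction. Growth is read as OD600 after 10 h in triplicate.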
# [3] = test system: E. coli TESEC Mtb DapB; settings: compound 0.1 mM
# Method: as §1
# [4] = test system: E. coli TESEC Alr+ wild-type control; settings: compound 0.1 mM; raw OD600 reference: median of DMSO wells 0.49, cell-free background 0.052
# Method: (§2)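 TESEC Mtb Alr E. coli (ΔaraC ΔtolC ΔentC Δalr ΔdadX, arabinose-inducible Mtb Alr) or the Alr+ wild-type control strain, grown in defined M9-fructose medium without D-alanine in 96-well plates with Prestwick library compounds at 0.1 mM and 1% DMSO. Low Alr induction is 0.1 µM arabinose and high induction is 10 mM arabinose.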
# [5] = test system: E. coli TESEC Mtb Alr; settings: compound 0.1 mM
# Method: as §2
# [6] = arabinose induction (level): High, raw OD600 reference: median of DMSO wells 0.331, cell-free background 0.041
# [7] = arabinose induction (level): Low, raw OD600 reference: median of DMSO wells 0.417, cell-free background 0.041
# [8] = arabinose induction (level): High, raw OD600 reference: median of DMSO wells […], cell-free background 0.041
# [9] = arabinose induction (level): Low, raw OD600 reference: median of DMSO wells 0.227, cell-free background 0.041
# [10] = arabinose 100 nM, raw OD600 reference: median of DMSO wells 0.413, cell-free background 0.052
# [11] = arabinose 10000000 nM, raw OD600 reference: median of DMSO wells […], cell-free background 0.052
SMILES,growth [1],"growth [2, 6]","growth [2, 7]","growth [3, 8]","growth [3, 9]",growth [4],"growth [5, 10]","growth [5, 11]"
Cc1cc(C(C)(C)C)c(O)c(C)c1CC1=NCCN1 [Oxymetazoline hydrochloride],0.236 ± 0.0092,0.372 ± 0.07,0.416 ± 0.035,0.202 ± 0.016,0.251 ± 0.028,0.514 ± 0.062,0.414 ± 0.013,0.328 ± 0.011
O=C1OCCN1/N=C/c1ccc([N+](=O)[O-])o1 [Furazolidone],0.0406 ± 0.0001,0.056 ± 0.0037,0.0561 ± 0.0034,0.114 ± 0.0074,0.112 ± 0.012,0.05247 ± 0.00031,0.0572 ± 0.0027,0.05093 ± 0.00032
N#CC(c1ccc(Cl)cc1)c1c(Cl)cc(-n2ncc(=O)[nH]c2=O)cc1Cl (stereo not given) [Diclazuril],0.0414 ± 0.00047,0.048 ± 0.0019,0.0482 ± 0.002,0.0518 ± 0.0015,0.0496 ± 0.0011,0.156 ± 0.17,0.0632 ± 0.00095,0.0529 ± 0.00089
NS(=O)(=O)c1cc(C(=O)O)c(NCc2ccco2)cc1Cl [Furosemide],0.244 ± 0.0029,0.353 ± 0.011,0.408 ± 0.054,0.181 ± 0.0028,0.194 ± 0.0081,0.613 ± 0.019,0.406 ± 0.012,0.353 ± 0.014
O=C1C(=O)c2ccccc2C(O)=C1C1CCC(c2ccc(Cl)cc2)CC1 (stereo not given) [Atovaquone],0.171 ± 0.0064,0.271 ± 0.12,0.23 ± 0.017,0.199 ± 0.009,0.204 ± 0.015,0.545 ± 0.044,0.442 ± 0.023,0.231 ± 0.025
CC(C)c1c(C(=O)Nc2ccccc2)c(-c2ccccc2)c(-c2ccc(F)cc2)n1CC[C@@H](O)C[C@@H](O)CC(=O)O [Atorvastatin],0.12 ± 0.0024,0.169 ± 0.018,0.169 ± 0.018,0.171 ± 0.018,0.183 ± 0.031,0.217 ± 0.011,0.352 ± 0.058,0.175 ± 0.037
COc1ccc(CN2CCN(C(c3ccc(F)cc3)c3ccc(F)cc3)CC2)c(OC)c1OC [Lomerizine hydrochloride],0.119 ± 0.0034,0.0685 ± 0.0042,0.0562 ± 0.0023,0.0966 ± 0.0085,0.0956 ± 0.013,0.233 ± 0.0047,0.248 ± 0.018,0.0708 ± 0.013
CCOC(=O)c1ccc(OC(=O)CCCCCNC(=N)N)cc1 [Gabexate mesilate],0.15 ± 0.014,0.135 ± 0.015,0.147 ± 0.017,0.177 ± 0.0061,0.16 ± 0.011,0.495 ± 0.029,0.396 ± 0.013,0.123 ± 0.0081
CCCc1ncc(C[n+]2ccccc2C)c(N)n1 [Amprolium hydrochloride],0.245 ± 0.0098,0.359 ± 0.016,0.386 ± 0.0088,0.187 ± 0.0079,0.228 ± 0.05,0.497 ± 0.041,0.407 ± 0.016,0.376 ± 0.028
"C[C@](N)(Cc1ccc(O)c(O)c1)C(=O)O [Methyldopa (L,-)]",0.241 ± 0.011,0.356 ± 0.044,0.458 ± 0.041,0.187 ± 0.0082,0.226 ± 0.022,0.508 ± 0.05,0.411 ± 0.015,0.345 ± 0.026
